Experimental findings from PubChem BioAssay AID463173 (ICCB-Longwood Screening Facility, Harvard Medical School, 2010) are described below.

The structures appear in SMILES notation. The campaign covered roughly 52,000 compounds. About 1,700 (3.3%) were called active. Many of the other results were omitted from the sample, so actives are more common in it than they were. Unmarked numbers belong to inactive results. Cut-off read from the data, not from the text of the source: active = survival mostly below about 52% (no sharp cut-off); inactive = mostly above about 56%.

The subject of the assay is Wild type. The experiment in a line: growth inhibition of S. aureus wild type versus tarO mutant, primary screen, teichoic acid synthesis inhibitors, RN4220, OD600 (AID 463173). The following applies: S. aureus RN4220 wild type/DeltatarO growth, OD600, 18 h, stronger effect = lower value, screened at 18.75 µg/mL (by protocol).
As to `O=C(c1ccc2c(Cl)c3c(nc2c1)CCCC3)N1CCN(c2ccc(Cl)cc2)CC1`, the survival is 90%.
With `COc1ccc(CNC(=O)C(=O)Nc2ccc(OC)cc2OC)cc1` the figure was 80%; with `CCOc1cc(C(=O)Nc2ccc(-c3nnc4n3CCCCC4)cc2)cc(OCC)c1OCC`, 88%; with `CCc1nc2c(cnn2-c2ccc(C)cc2)c(=O)n1Cc1ccccc1`, 22%.
With `CCCN(C(=O)c1sc2nc3n(c(=O)c2c1C)CCCC3)c1ccccc1C` the figure was 80%.
Take `CC(C)CC(=O)Nc1c(C(=O)N2CCN(c3ccccc3)CC2)oc2ccccc12`: the survival was 96%.
With `CCC1CCCCN1CCCNC(=O)c1ccc2c(c1)sc1nc(-c3ccc(F)cc3)cn12` (configuration not stated), the survival was 6% (active).
With `CC(=O)c1cccc(Nc2c3c(nc4nc(-c5cccs5)nn24)CCCC3)c1` the figure was 76%.
Regarding `Cc1ccc(NC(=O)Nc2nnc(N(C)Cc3ccccc3)s2)cc1`, the survival was 101%.
Regarding `O=C(NCC(c1ccco1)S(=O)(=O)c1cccs1)c1ccc(C(F)(F)F)cc1` (configuration not stated), the survival was 83%.
With `Cc1cc(SCC(=O)Nc2nsc(-c3ccc(C(C)(C)C)cc3)n2)nc2ccccc12` the figure was 7% (active); with `COc1ccc(C(=O)Oc2ccc3oc(=O)sc3c2)cc1`, 95%; with `Cc1cccc(C)c1Nc1c(-c2ccccc2Cl)nc2cnccn12`, 123%.
The result for `CCOC(=O)C(C)NC(=O)c1c(C)oc2ncn(CC(C)C)c(=O)c12` (configuration not stated) reads 72%.
The result for `COc1ccc(NS(=O)(=O)c2ccc3[nH]c4c(c3c2)CCCCCC4)cc1` reads -4% (active).
For `CCOc1ccc(NC(=O)CCc2c(C)nc3cc(-c4ccccc4OC)nn3c2C)cc1`, the survival was 76%.
For the compound `COc1ccc(-c2cc(C(F)(F)F)nc(NCc3ccc(F)cc3)n2)cc1`, the survival was -5% (active).
The result for `COC(=O)c1c(NC(=O)COc2ccc(Cl)cc2C)sc2c1CCCCC2` reads 83%.
In the case of `CCN(CC)C(=O)c1c(NC(=O)c2cccc(C)c2)sc2c1CCC(C)C2` (configuration not stated), the survival is 2% (active).
With `CCn1cnc2cc(NCc3ccc(N(C)C)cc3)ccc21` the figure was 94%; with `O=C(NCc1ccccc1Br)c1ccc(-n2cnc3cccnc32)cc1`, 152%; with `COc1ccc(CNC(=O)c2ccc3c(c2)N(Cc2ccc(C)cc2)CCS3)cc1`, 93%.
With `COc1ccc(-c2noc(CN(C(=O)c3cc(OC)c(OC)cc3OC)C(C)C)n2)cc1` the figure was 86%; with `COc1ccc(-n2c(SCC(=O)c3ccccc3)nc3c([nH]c4ccccc43)c2=O)cc1`, 88%; with `CNC(=O)C1CCC(Cn2c(=O)[nH]c3ccsc3c2=O)CC1` (configuration not stated), 80%.
With `Cc1ccc(NC(=O)c2ccc(NC(=O)N3CCSc4ncccc43)cc2)c(C)c1` the figure was 82%; with `Fc1ccc(C(NCCc2ccc(Cl)cc2)c2nnc(-c3ccccc3)o2)c(Cl)c1` (configuration not stated), 3% (active).
As for `CCOc1ccc(NC(=O)CN2C(=O)c3ccccc3Sc3ccc(C(=O)OC)cc32)cc1`, the survival is 81%.
Take `CCc1ccc(CNC(=O)c2ccc(-c3nc(CSc4ccc(C)cc4)c(C)o3)cc2)cc1`: the survival was 63%.
As for `CCOC(=O)c1ccc(CN(Cc2ccccc2)S(=O)(=O)c2ccc(Cl)cc2)cc1`, the survival is 0% (active).
As to `Cc1ccc(C)c(S(=O)(=O)c2cn(C)c3cc(F)c(F)cc3c2=O)c1`, the survival was 81%.
With `Cc1ccc(-n2c(=O)[nH]c3cc(C(=O)NCCc4ccccc4)ccc3c2=O)cc1` the figure was 85%; with `O=C(NCCc1ccccc1)C1COc2ccccc2C1` (configuration not stated), 10% (active); with `CSc1nc2sc3c(c2c(=O)n1Cc1ccccc1)CCC(C(C)(C)C)C3` (configuration not stated), 113%.
The result for `C=CCC1Cc2ccccc2C(CC=C)N1` (configuration not stated) reads 100%; that for `Cc1ccc(NS(=O)(=O)c2cc3[nH]c(=O)c(=O)[nH]c3cc2C)cc1N(C)C`, 81%; that for `CCOC(=O)c1cc(S(=O)(=O)N2CCN(c3ccccc3OC)CC2)[nH]n1`, 124%.
With `O=C(CSc1nc2ccccc2nc1Cc1ccc(Cl)cc1)NCCc1ccccc1` the figure was 69%; with `O=c1nc2sc3ccccc3n2c(=O)n1-c1ccc(Cl)c(Cl)c1`, 27%; with `CCCCN(CC)CCCNC(=O)c1cc2c(=O)oc3ccc(C)cc3c2s1`, 97%.
In the case of `Cc1ccc(NC(=O)Cn2c(=O)n(CCC(=O)N3CCc4ccccc4C3)c(=O)c3ccccc32)c(C)c1`, the survival was 79%.
With `COc1cccc(OCc2nnc(SCC(=O)O)o2)c1` the figure was 98%; with `O=C(NCc1ccccc1)N(Cc1cccnc1)Cc1cc2cc3c(cc2[nH]c1=O)OCCO3`, 102%; with `CCCN1C2CCCC1CC(NC(=O)c1ccc(F)cc1)C2` (configuration not stated), 108%.
`Cc1ccccc1-c1nc(CS(=O)CC(=O)N2CCN(c3cc(Cl)ccc3C)CC2)c(C)o1` (configuration not stated): the survival was 10% (active).
On to `Cc1cccc(C(=O)NCC(c2ccc3c(c2)OCO3)N2CCN(c3ccccc3F)CC2)c1` (configuration not stated), for which the survival was 70%.
For `CCCCc1ccc(Nc2ncnc3c2cnn3-c2ccc(C)cc2)cc1`, the survival was -1% (active).
With `COc1ccc(-c2nc(S(=O)(=O)c3ccc(Cl)cc3)c(N3CCCCCC3)o2)cc1`, the survival was 64%.
For `Cc1cccc(NC(=O)c2c(C)oc3ncn(CC(C)C)c(=O)c23)n1`, the survival was 71%.
In the case of `CCCCOc1ccc(CNC(=O)c2cc3n(n2)CCCN(Cc2ccc(C)cc2)C3=O)cc1`, the survival was 63%.
The result for `COc1ccc(NC(=O)CC2C(=O)N(c3ccc(F)cc3)C(=O)N2Cc2ccco2)cc1` (configuration not stated) reads 90%.
With `FC(F)(F)c1cccc(Nc2c3c(nc4ccc(Cl)cc24)CCC3)c1` the figure was 5% (active); with `O=C(Nc1cccc(Cl)c1)c1cc2c(=O)[nH]c3ccccc3c2s1`, 63%; with `Cc1cccc(-c2nc(CCNC(=O)c3ccc(Br)o3)cs2)c1`, 69%.
The result for `O=C1CCSC2(C(=O)N(Cc3ccc(F)cc3)c3ccccc32)N1c1cccc(F)c1` (configuration not stated) reads 74%; that for `Clc1cccc(Nc2ncnc3c2nc2n3CCCCC2)c1`, -1% (active); that for `O=C(COc1ccccc1)NCc1ccc2c(c1)CCN2C(=O)c1ccc(Cl)cc1`, 82%.
`CCOc1ccc2nc(N3CCCC(C(=O)Nc4ccc(OC)c(Cl)c4)C3)sc2c1` (configuration not stated): the survival is 89%.
The result for `COc1ccc(Cl)cc1NC(=O)CN1C(=O)C(C)(C)c2cc(S(=O)(=O)N3CCCCC3)ccc21` reads 81%; that for `Cc1ccccc1CSc1nc2ccsc2c(=O)n1CCC(C)C`, 74%.
With `CCC(=O)N(CCC(c1ccccc1)c1ccc2c(c1)OCO2)Cc1ccc(OC(C)C)cc1` (configuration not stated) the figure was 1% (active); with `O=C(COCc1cc(-c2cccs2)on1)Nc1cccc(O)c1`, -3% (active).
